Results on 11 molecules are retold here after PubChem BioAssay (NCATS).

Assay [1] is described as follows: NS1 protein of Zika virus - qHTS assay to identify small molecule inhibitors in human HEK 293 cells (AID 1347053). Further: series mostly up to about 46 µM; nearly all actives have a fitted effect of over 55% in size. In outline:
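HEK 293 cells, seeded 20 h at 37 C, were pretreated with compound 1 h, then infected with ZIKV MR766 (MOI = 0.5) for 24 h. NS1 was read by TR-FRET with two anti-NS1 antibodies, normalized to uninfected and infected wells.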

Assay [2] can be described thus: qHTS of pediatric cancer cell lines to identify multiple opportunities for drug repurposing: Primary screen for SJ-GBM2 cells (AID 1347091). Further: potency means the concentration at half of the fitted maximal effect. In outline:
(§1)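 Eight- or eleven-point concentration series, 48 h treatment at 37 degrees C in growth media; readout CellTiter-Glo luminescence. Potency and efficacy were taken from the concentration-response curves.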
Background: Quantitative high-throughput screening tests each substance at several concentrations.

A short description of assay [3]: qHTS of pediatric cancer cell lines to identify multiple opportunities for drug repurposing: Primary screen for A673 cells (AID 1347092). Further: nearly all actives have a fitted effect of over 45% in size. Further: potency means the concentration at half of the fitted maximal effect. In outline: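 Luminescence from CellTiter-Glo, taken after 15 min at room temperature, served as the proxy for metabolically active cells following 48 h treatment. Both potency and efficacy were taken from curves fitted to the titration data.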

Assay [4] can be described thus: qHTS of pediatric cancer cell lines to identify multiple opportunities for drug repurposing: Primary screen for TC32 cells (AID 1347089). Further: nearly all actives have a fitted effect of over 60% in size. Further: potency means the concentration at half of the fitted maximal effect. The method in brief: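 qHTS, TC32, 48 h drug treatment, CellTiter-Glo luminescence as a proxy for metabolically active cells; primary top concentration 46 µM (MIPE 11-pt, NPC 8-pt); confirmatory 11-pt.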
Assay [5] can be described thus: qHTS of pediatric cancer cell lines to identify multiple opportunities for drug repurposing: Primary screen for DAOY cells (AID 1347090). Further: nearly all actives have a fitted effect of over 55% in size. Further: potency means the concentration at half of the fitted maximal effect. In outline: as §1

Inconclusive results are not listed. Activity calls are given as the source filed them. The call rests on the fitted dose curve; in most records, active means well fitted curve in the direction sought with a large enough effect; inconclusive means small, poorly fitted or top-dose-only effect, or another doubt; inactive means no such curve, though single readings can be large; an effect the other way counts as inactive or inconclusive.

In the case of `CCOC(=O)c1cc(=O)c2c(OCC(COc3cccc4oc(C(=O)OCC)cc(=O)c34)OC(=O)[C@@H](N)CCCCN)cccc2o1`, the Potency entry in assay [1], in assay [2] and in assay [3] was “inactive” each time.

For `COc1c(C)c2c(c(O)c1C/C=C(\C)CCC(=O)OCCN1CCOCC1)C(=O)OC2`, in assay [4], the Potency was 0.745 µM (active).

In the case of `Nc1cc(C(F)(F)F)ccc1S`, the Potency result in assay [1] and in assay [2] was “inactive” each time. In addition, the Potency in assay [3] was 21.1 µM (active).

Regarding `CC(C)(C)c1ccc(O)c(O)c1`, the Potency result in assay [1] was “inactive”. In addition, the Potency in assay [5] was 24.3 µM (active); in assay [2], 30.6 µM (active); in assay [3], 15.4 µM (active).

With `Cc1[nH]cnc1-c1ccc(Cl)cc1`, the Potency entry in assay [1], in assay [5], in assay [2] and in assay [3] was “inactive” throughout.

Regarding `Oc1ccccc1-c1nnco1`, the Potency result in assay [1], in assay [5], in assay [2] and in assay [3] was “inactive” each time.

As for `Cc1cc(=O)oc2cc(O[C@@H]3SC[C@@H](O)[C@H](O)[C@H]3O)ccc12`, the Potency entry in assay [1], in assay [5], in assay [2] and in assay [3] was “inactive” throughout.

With `CC(C)(C)CC(=O)OCC(=O)[C@@]1(O)CC[C@H]2[C@@H]3CCC4=CC(=O)C=C[C@]4(C)[C@H]3[C@@H](O)C[C@@]21C`, the Potency entry in assay [1], in assay [5], in assay [2] and in assay [3] was “inactive” each time.

In the case of `CC(C)(C)C1CCC(CC2=C(O)c3ccccc3C(=O)C2=O)CC1` (centres undefined), the Potency entry in assay [4] was “inactive”. For the same molecule, the Potency in assay [5] was 3.35 µM (active).

As to `CN1CCCN(C(c2ccccc2)c2ccc(Cl)cc2)CC1` (centres undefined), the Potency entry in assay [4] and in assay [5] was “inactive” throughout.

With `CCCC(=O)Nc1ccc(O)c(C(C)=O)c1`, the Potency entry in assay [4], in assay [5] and in assay [2] was “inactive” in each case.
